Hits are enriched below; roughly 1.3% of the tested compounds scored in any of these assays.
LRH-1 inv ag = LRH-1 (NR5A2) inverse agonists, primary screen, cell-based, luminescence, HEK293T, StAR-luciferase reporter. Nuclear receptor subfamily 5 group A member 2 (Homo sapiens), O00482. LRH-1 transfected, 24 h. inhibition, % at 3.6 µM. 0.13% of 360,000 active. AID 602396, 2012;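 active = inhibition above the mean inhibition of all tested compounds plus 3 SD, cut at about 73% in these data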;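 note: 0% = DMSO wells and 100% = reporter-only cells lacking LRH-1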
NCOA3 inh = SRC3 coactivator transcriptional activity inhibitors, primary screen, cell-based, luminescence; Nuclear receptor coactivator 3 (Homo sapiens), Q9Y6Q9; HEK293 GAL4-SRC3 luciferase reporter; inhibition, % at 3.6 µM; 0.17% of 360,000 active;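 active = inhibition above a per-campaign cutoff, the mean of all compounds plus 3 SD, cut at about 60% in these data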;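 note: 0% = DMSO-treated cells and 100% = gossypol-treated cells at 36 µM; higher means less SRC3-driven luciferase light from the GAL4 reporter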
Target sequence (Q9Y6Q9 whole entry, looked up, the tested form may be a part): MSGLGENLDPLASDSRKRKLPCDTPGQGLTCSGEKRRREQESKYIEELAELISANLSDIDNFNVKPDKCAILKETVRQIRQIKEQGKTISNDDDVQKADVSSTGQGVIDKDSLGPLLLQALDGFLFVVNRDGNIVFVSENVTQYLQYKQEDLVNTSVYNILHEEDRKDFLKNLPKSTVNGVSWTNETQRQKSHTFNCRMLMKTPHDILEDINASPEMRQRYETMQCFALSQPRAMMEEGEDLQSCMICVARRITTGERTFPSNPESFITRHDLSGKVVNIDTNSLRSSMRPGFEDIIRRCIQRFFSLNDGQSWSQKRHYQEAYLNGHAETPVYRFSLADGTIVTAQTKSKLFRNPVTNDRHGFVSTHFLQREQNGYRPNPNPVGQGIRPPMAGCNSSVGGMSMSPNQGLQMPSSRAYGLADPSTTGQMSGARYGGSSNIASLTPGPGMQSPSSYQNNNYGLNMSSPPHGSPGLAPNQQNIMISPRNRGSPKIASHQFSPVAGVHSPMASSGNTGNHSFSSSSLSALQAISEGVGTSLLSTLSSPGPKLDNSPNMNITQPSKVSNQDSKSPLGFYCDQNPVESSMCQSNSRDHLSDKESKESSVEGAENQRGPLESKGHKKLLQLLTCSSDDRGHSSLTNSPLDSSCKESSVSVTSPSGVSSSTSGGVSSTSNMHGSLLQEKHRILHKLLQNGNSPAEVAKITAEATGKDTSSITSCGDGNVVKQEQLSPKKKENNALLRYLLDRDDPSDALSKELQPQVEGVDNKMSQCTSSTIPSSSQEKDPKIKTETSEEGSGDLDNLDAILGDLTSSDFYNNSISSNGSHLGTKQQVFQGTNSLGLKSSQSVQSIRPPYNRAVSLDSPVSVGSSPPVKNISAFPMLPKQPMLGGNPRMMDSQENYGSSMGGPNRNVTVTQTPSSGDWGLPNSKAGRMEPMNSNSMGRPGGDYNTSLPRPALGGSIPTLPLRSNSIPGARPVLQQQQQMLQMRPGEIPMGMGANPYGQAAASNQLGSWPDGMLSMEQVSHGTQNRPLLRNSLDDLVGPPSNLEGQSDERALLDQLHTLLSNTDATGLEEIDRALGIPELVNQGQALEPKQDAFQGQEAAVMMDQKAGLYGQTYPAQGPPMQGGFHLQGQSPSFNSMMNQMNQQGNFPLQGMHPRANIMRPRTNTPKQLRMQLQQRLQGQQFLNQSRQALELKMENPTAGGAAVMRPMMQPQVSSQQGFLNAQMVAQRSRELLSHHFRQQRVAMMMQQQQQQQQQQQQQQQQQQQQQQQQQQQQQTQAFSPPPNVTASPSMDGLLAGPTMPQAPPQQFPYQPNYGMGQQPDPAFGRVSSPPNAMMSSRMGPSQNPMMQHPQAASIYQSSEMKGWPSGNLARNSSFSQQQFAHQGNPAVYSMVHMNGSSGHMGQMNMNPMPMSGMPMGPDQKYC
NCOA2 inhibitor = inhibition of GAL4-SRC2 driven luciferase reporter, primary screen, SRC2 inhibitor project, cell-based, luminescence. Nuclear receptor coactivator 2 (Homo sapiens), Q15596. HEK293 GAL4-SRC2 luciferase reporter. inhibition, % at 9 µM. 0.17% of 370,000 active. AID 651957, 2012;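 active = inhibition above the mean inhibition of all tested compounds plus 3 SD, set per campaign, cut at about 52% in these data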;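 note: 0% = DMSO treated cells and 100% = cells given Gossypol at 36 µM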
Gli-Sufu block = Gli-Sufu pathway antagonists, primary screen, luciferase luminescence, Sufu-KO-LIGHT cells, uHTS. Sufu-KO-LIGHT fibroblasts, Gli luciferase reporter luminescence. inhibition, % at 5 µM. 0.74% of 340,000 active. AID 588413, 2011;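 active = inhibition above about 55%, limit read from the data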;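 note: 0% = DMSO-treated cells and 100% = wells with medium but no cells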
SRC1 inh = SRC1 coactivator transcriptional activity inhibitors, primary screen, cell-based, luminescence. Nuclear receptor coactivator 1 (Homo sapiens), Q15788. HEK293 GAL4-SRC1 luciferase reporter. inhibition, % at 3.6 µM. 0.12% of 360,000 active. AID 588354, 2011;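 active = inhibition above the campaign mean plus 3 SD, with each screening campaign given its own cutoff, cut at about 60% in these data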;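 note: 0% = DMSO treated cells and 100% = gossypol at 36 µM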
NR2F2 inh = NR2F2 transcriptional activity inhibitors, primary screen, cell-based, luciferase reporter, HEK293T, luminescence. COUP transcription factor 2 (Homo sapiens), P24468. HEK293T NGFI-A luciferase reporter. inhibition, % at 8.6 µM. 0.7% of 370,000 active;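 active = inhibition above a per-plate cutoff, mean inhibition of test wells between control levels plus 3 SD, cut at about 38% in these data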;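 note: cells cotransfected with COUP-TFII expression vector driving the NGFI-A reporter; 0% = median of COUP-TF2 test wells and 100% = reporter-only cells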
Gal4-VP16 ctr = Gal4-VP16 luciferase reporter inhibitors, counter-screen for COUP-TFII antagonist project, cell-based, luminescence, HEK293; shares compounds with NR2F2 inh; AID 687007, 2013; inhibition, % at 8.5 µM; 25% of 2,500 active; in the data active = inhibition above about 13%
COUP-TFII conf = NR2F2 transcriptional activity inhibitors, confirmation, cell-based, luciferase reporter, HEK293, triplicate; shares compounds with NR2F2 inh; HEK293 NGFI-A luciferase reporter, luminescence; inhibition, % at 8.5 µM; 45% of 2,500 active;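 active = mean inhibition over three repeats above a set limit taken from the earlier primary screen, cut at about 38% in these data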;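 note: 100% = cells given the luciferase reporter alone without the COUP-TF2 vector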
Numbers without * were called inactive; / = no result given.

SMILES	LRH-1 inv ag	NCOA3 inh	NCOA2 inhibitor	Gli-Sufu block	SRC1 inh	NR2F2 inh	Gal4-VP16 ctr	COUP-TFII conf
Cc1ccccc1Cn1cc(COC(=O)NCCc2ccccc2)nn1	/	/	13	/	/	-2	/	/
COc1cc(/C=N/Nc2nc(N3CCCC3)nc(N3CCCC3)n2)ccc1O	14	12	0	-1	3	-14	/	/
C=C1CC2(CC(c3ccccc3)OC(c3ccccc3)C2)OC1=O (stereo unspecified)	5	-18	50	13	-6	46*	8	-2
Cc1nc2c(-c3ccc(F)cc3)cnn2c(N)c1-c1ccc(F)cc1	28	38	-31	32	1	47*	-89	18
COc1ccc(-c2c[n+]3c(n2-c2c(C)n(C)n(-c4ccccc4)c2=O)CCCCC3)cc1	2	-3	12	-1	-4	4	/	/
O=Nc1ccc(O)c2ncccc12	11	-92	20	38	-214	54*	5	41*
Cc1ccccc1C(=O)N1CCN(c2ccc(NC(=S)NC(=O)c3ccco3)cc2)CC1	23	24	23	14	-8	46*	-8	18
COc1ccc(-c2ccc(C(=O)NCc3ccncc3)c3occc23)c(C)c1	58	0	30	/	-2	69*	-18	56*
CCN(c1ccccc1)S(=O)(=O)c1cc(C(=O)Nc2ccc(Br)cc2)ccc1F	31	27	24	7	31	65*	-5	41*
CCOC(=O)N/N=C/c1c(C)nn(-c2ccccc2Cl)c1Cl	-60	-43	-100	-81	-85	-45	/	/
COC(=O)C[C@H]1CC[C@@H]2[C@@H](COc3ccc(NC(=O)C4CCCCC4)cc3C(=O)N2C)O1	/	/	-24	/	/	-16	/	/
O=C(Cn1cnc2c(NCc3ccccc3)ncnc21)N1CCN(c2ccccn2)CC1	22	8	-7	-1	1	16	/	/
CCOc1cc(CNCc2ccncc2)cc(Br)c1OCc1ccc(F)cc1	25	18	7	9	-1	39*	4	8
Cc1ccc(C)c(N2CCN(C(=O)C34CC5CC(C3)CC(n3nnc(C)n3)(C5)C4)CC2)c1	-6	37	4	9	-2	47*	-3	22
Cc1ccc(S(=O)(=O)N(C)CCCC(=O)Nc2ccncc2)cc1	13	-8	10	5	3	42*	-1	19
O=S(=O)(NCc1ccccc1)c1ccc(S(=O)(=O)NCC2CCCO2)cc1 (stereo unspecified)	15	-4	-18	26	-11	-10	/	/
OC[C@@H]1CN(Cc2ccc(-c3ccccc3)cc2)C[C@H](n2cnc3c(Nc4ccccc4)ncnc32)O1	-15	8	32	/	6	59*	1	30
CC1CC(C)C[N+](=C2C=C(N3CCCC3)CC(C)(C)C2)C1 (stereo unspecified)	65	54	-1	86*	34	62*	15*	59*
O=C(c1ccccc1Cl)N1CCSCCS1(=O)=O	/	/	22	/	/	-9	/	/
CCOC(=O)Cn1c2c(c(=N)c3ccccc31)CCC2	-13	4	-2	17	11	10	/	/
O=C(CCc1ccc(S(=O)(=O)NCCc2ccccc2)cc1)N1CCN(Cc2ccc3c(c2)OCO3)CC1	30	20	22	/	20	55*	10	33
Cc1c(/C(O)=C2\C(=O)C(=O)N(CCCN(C)C)C2c2ccco2)cnn1-c1ccccc1 (stereo unspecified)	18	32	25	13	21	49*	-1	6
Cc1[nH]cnc1C(=O)N/N=C/c1ccc([N+](=O)[O-])s1	15	-55	-8	16	-24	-17	/	/
Cc1ccc(CNC(=O)C(=O)NCC2OCCN2S(=O)(=O)c2ccc(Br)cc2)cc1 (stereo unspecified)	24	24	8	6	-48	48*	-2	12
CN=c1scc(-c2cccs2)n1/N=C/c1ccccc1O	98*	93*	88*	81*	92*	94*	88*	108*
SMILES	LRH-1 inv ag	NCOA3 inh	NCOA2 inhibitor	Gli-Sufu block	SRC1 inh	NR2F2 inh	Gal4-VP16 ctr	COUP-TFII conf
C=CCN(CC#Cc1ccc(C)cc1)Cc1ccc(OC)cc1OC	/	/	-22	/	/	-6	/	/
COC(=O)C1CN(Cc2cn(Cc3ccc(Cl)cc3)nn2)CCS(=O)(=O)N1Cc1ccc(OC)cc1 (stereo unspecified)	/	/	21	/	/	4	/	/
C=CCN(CC#Cc1ccc(C(F)(F)F)cc1)CC=C	/	/	6	/	/	-1	/	/
O=C(NC1CCCC1)N1CCC(c2nc3ccc(Cl)cc3[nH]2)CC1	/	/	4	/	/	10	/	/
Cn1c(SCC(=O)NCCc2ccccc2)ncc(C(=O)Nc2ccccc2)c1=O	28	8	14	8	2	54*	4	1
CCN(CC)S(=O)(=O)c1ccc(Cl)c(NC(=S)NC(=O)C2CCCC2)c1	10	-1	21	15	5	44*	2	21
COCCCN1C(=O)[C@H](CC(=O)N2CCC(c3ccccc3)CC2)[C@]2(C(=O)OC)CCCCC=C12	/	/	1	/	/	8	/	/
OC[C@@H]1CN(Cc2ccc(-c3ccccc3)cc2)C[C@H](n2cnc3c(NCc4ccc(F)cc4)ncnc32)O1	29	7	45	/	8	75*	2	54*
COc1ccc(-c2cc(C3CCN(c4cc(Cl)nc(N)n4)CC3)[nH]n2)cc1	17	5	20	23	-4	17	/	/
COCC1CCN(C(=O)c2cc(COc3ccc4ncccc4c3)on2)CC1	34	27	16	27	18	19	/	/
CCOC(=O)Cn1c2c(c(=N)c3c1CCC3)CCC2	-14	-1	12	-4	2	-2	/	/
O=S(=O)(c1ccc(-c2csc(Nc3ccc(F)cc3)n2)cc1)N1CCCC1	48	-3	24	26	11	46*	-11	24
Cc1ccc(-n2ncc3c2CCCC3NC(=O)c2ocnc2C)cc1C (stereo unspecified)	35	27	18	59*	21	66*	6	61*
COc1ccc(CCN(Cc2cccs2)S(=O)(=O)c2ccc(F)cc2)cc1OC	/	/	31	/	/	47*	4	14

Screens (PubChem)
